High-throughput results from PubChem.
CIT2-GFP yeast = modulators of TOR pathway CIT2-GFP in S. cerevisiae | GFP response vs DMSO, % at 10 µM | S. cerevisiae CIT2-GFP strain, flow cytometry, 3 h; 100 means same as DMSO wells | 320,000 tested, 0.065% active;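 active = GFP response relative to DMSO above a set limit, near the screen mean plus 3 SD, cut at about 150% in these data; inconclusive = Fewer than 70 cells measured for a yeast strain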;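 also: ratio of well median GFP fluorescence to mean of DMSO wells on the plate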
RPL19A TOR yeast = modulators of TOR pathway RPL19A-GFP in S. cerevisiae; S. cerevisiae RPL19A-GFP strain, flow cytometry, 3 h; active compounds read low; percent response vs DMSO, % at 10 µM; 330,000 tested, 0.3% active; AID 2025;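 active = percent response vs DMSO below 50%; inconclusive = fewer than 70 events counted for the yeast strain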;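 also: median channel GFP fluorescence of the barcoded RPL19A-GFP strain; lower means less RPL19A-GFP as with rapamycin TOR inhibition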
MEP2 TOR yeast = modulators of TOR pathway MEP2-GFP in S. cerevisiae | S. cerevisiae MEP2-GFP strain, flow cytometry GFP, 3 h; 100% = DMSO control level | GFP response vs DMSO, % at 10 µM | 330,000 tested, 0.51% active | AID 2016;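 active = GFP response versus DMSO above a set limit, roughly screen mean plus 3 SD, cut at about 180% in these data; inconclusive = fewer than 70 cells counted for a yeast strain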;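 also: median GFP fluorescence of the barcode-gated MEP2-GFP cells per well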
LAP4 TOR yeast = alters LAP4-GFP fluorescence in TOR pathway yeast screen; S. cerevisiae LAP4-GFP multiplex, flow cytometry GFP, 3 h; median GFP as percent of DMSO wells; GFP response vs DMSO, % at 10 µM; 320,000 tested, 0.34% active; AID 2023;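 active = GFP response vs DMSO above a set limit, about the screen mean plus 3 SD, cut at about 150% in these data; inconclusive = under 70 cell events counted for the yeast strain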
AGP1 TOR yeast = modulators of TOR pathway AGP1-GFP in S. cerevisiae; AID 2066; S. cerevisiae AGP1-GFP multiplex flow cytometry, 3 h; GFP as percent of DMSO wells; 320,000 tested, 0.02% active; GFP response vs DMSO, % at 10 µM;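 active = GFP response relative to DMSO above a set limit, near screen average plus 3 SD, cut at about 150% in these data; inconclusive = fewer than 70 cells counted for the yeast strain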;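 also: median GFP channel fluorescence of the gated AGP1 strain per well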
Each line names hits and unclear results; the compound was inactive in the other large screens; [ ] = remark or other dose. Shown are actives, neighbours in structure and some others; about 0.93% of the full set was active somewhere.

Cc1ccc(S(=O)(=O)CCc2ccncc2)cc1	none
COC(=O)c1c(NC(=O)c2cccs2)sc2c1CCC(C)C2 (stereo not drawn)	CIT2-GFP yeast inconclusive, MEP2 TOR yeast 223[may fluoresce violet] (no result: AGP1 TOR yeast)
NC(=O)C1CCN(c2cc(Cl)ccc2[N+](=O)[O-])CC1	RPL19A TOR yeast 41[may fluoresce violet], MEP2 TOR yeast inconclusive (no result: CIT2-GFP yeast, LAP4 TOR yeast, AGP1 TOR yeast)
CC(C)OC(=O)c1cc(NC(=S)Nc2ccc([N+](=O)[O-])cc2)cc(C(=O)OC(C)C)c1	CIT2-GFP yeast inconclusive, MEP2 TOR yeast 261[may fluoresce violet]
Cc1ccc(S(=O)(=O)Nc2cc(Cl)c(O)c3ncccc23)cc1	LAP4 TOR yeast 154.0
O=C(O)C(c1ccccc1)N1C(=O)/C(=C/c2cccs2)SC1=S (stereo not drawn)	none
CSc1nnnn1-c1ccc(Cl)cc1	none
Cc1ccc(S(=O)(=O)Nc2cccnc2Oc2ccc(Cl)cc2)cc1	none
O=C(CSc1ccccn1)N/N=C/c1cc([N+](=O)[O-])ccc1O	CIT2-GFP yeast inconclusive, RPL19A TOR yeast 45[may fluoresce violet], MEP2 TOR yeast 277[may fluoresce violet], AGP1 TOR yeast inconclusive
CC(=O)c1cccc([N+](=O)[O-])c1	none
Clc1ccc(-c2nnnn2-c2ccc(Cl)cc2)cc1	MEP2 TOR yeast 454, LAP4 TOR yeast 162
O=C(NCCCN1CCOCC1)c1cccc(S(=O)(=O)N2CCOCC2)c1	CIT2-GFP yeast active[may fluoresce green], MEP2 TOR yeast active[may fluoresce green], LAP4 TOR yeast active[may fluoresce green], AGP1 TOR yeast active[may fluoresce green]
Nc1nc(SCC(=O)Nc2cc(C(F)(F)F)ccc2N2CCOCC2)n[nH]1	MEP2 TOR yeast 181
O=C(COc1ccc2c3c(c(=O)oc2c1)CCC3)N1CCCC1	CIT2-GFP yeast inconclusive, MEP2 TOR yeast 238[may fluoresce violet], AGP1 TOR yeast inconclusive
Oc1ccccc1OCc1nc2ccccc2s1	CIT2-GFP yeast inconclusive, MEP2 TOR yeast 179.1[may fluoresce violet], AGP1 TOR yeast inconclusive
N=c1c(C(=O)NCc2ccc3c(c2)OCO3)cc2c(=O)n3ccccc3nc2n1CC1CCCO1 (stereo not drawn)	none
COc1ccc2c(CC(=O)NNC(=O)c3ccc(O)cc3)coc2c1	none
Clc1ccc(Nc2ncnc3ccc(Br)cc23)cc1	LAP4 TOR yeast 166
CC(C)OC(=O)CCCNc1ccc([N+](=O)[O-])cc1[N+](=O)[O-]	none
O=C(CS(=O)(=O)c1ccccc1)c1cc2ccccc2oc1=O	CIT2-GFP yeast inconclusive, RPL19A TOR yeast 12[may fluoresce violet], MEP2 TOR yeast 183[may fluoresce violet], LAP4 TOR yeast inconclusive, AGP1 TOR yeast inconclusive
Cc1onc(-c2c(Cl)cccc2Cl)c1NC(=O)NNc1c(Cl)cncc1Cl	MEP2 TOR yeast 205
Cc1cccc(N2C(=O)CC(Sc3ncn[nH]3)C2=O)c1 (stereo not drawn)	none
N#CCC(=O)Nc1ccc(C(=O)N2CCN(S(=O)(=O)c3ccc4ccccc4c3)CC2)cc1	none
O=C(Cn1c(=O)c2cccn2c2ccccc21)NCCc1ccc(Cl)cc1	CIT2-GFP yeast inconclusive, RPL19A TOR yeast 41[may fluoresce violet], MEP2 TOR yeast 184[may fluoresce violet]
NS(=O)(=O)c1cnccc1NCCc1ccccc1	none
CCCOCc1ccc(O)c2ncccc12	none
CCOC(=O)c1ccc(N2C=C(C(=O)OC)C(c3ccc(OC)c(O)c3)C(C(=O)OC)=C2)cc1	CIT2-GFP yeast inconclusive, RPL19A TOR yeast 49[may fluoresce violet], MEP2 TOR yeast 769[may fluoresce violet]
Cc1ccc(C)c(S(=O)(=O)ON2C(=O)c3ccccc3C2=O)c1	none
Cc1ccc2ccc(C(Nc3ccccn3)c3ccccc3)c(O)c2n1 (stereo not drawn)	none
N#C/C(=C/c1ccc(N2CCCCCC2)o1)c1ccc(Cl)cc1	none
CCN(CC)CCCN(Cc1cc2cc3c(cc2[nH]c1=O)OCO3)C(=S)Nc1ccccc1	LAP4 TOR yeast 153
CCCC(=O)C1=C(O)C(C(=O)OC)C(C)(C)CC1=Nc1cccc2ccccc12 (stereo not drawn)	CIT2-GFP yeast inconclusive, MEP2 TOR yeast 177[may fluoresce violet] (no result: AGP1 TOR yeast)
Cc1c(C)c2cc(Cl)c(OCC(=O)N3CCN(c4ccc(F)cc4)CC3)cc2oc1=O	none
CCc1ccc(NC(=O)c2noc3c2CCc2ccccc2-3)cc1	CIT2-GFP yeast inconclusive, RPL19A TOR yeast 13[may fluoresce violet], MEP2 TOR yeast 237[may fluoresce violet], AGP1 TOR yeast inconclusive
Cn1ccc(NC(=O)c2ccc(Cl)cc2)n1	CIT2-GFP yeast active[may fluoresce green], MEP2 TOR yeast active[may fluoresce green], LAP4 TOR yeast active[may fluoresce green], AGP1 TOR yeast active[may fluoresce green]
O=C(O)CC(CC(=O)N1CCN(C(=O)c2ccco2)CC1)c1ccccc1 (stereo not drawn)	none
CC(=O)Nc1ccc(S(=O)(=O)NC(CC(=O)NCCC2=CCCCC2)C(C)C)cc1 (stereo not drawn)	MEP2 TOR yeast 210.7, LAP4 TOR yeast 281.9, AGP1 TOR yeast 151.6
COc1ccc(C2C=C(c3ccccc3)Nc3nc(CCCO)nn32)cc1 (stereo not drawn)	CIT2-GFP yeast inconclusive, RPL19A TOR yeast 44.5[may fluoresce violet], MEP2 TOR yeast 576.0[may fluoresce violet], AGP1 TOR yeast inconclusive
O=C(CS(=O)(=O)c1ccccc1)c1cc2cc(F)ccc2oc1=O	none
C#CCOCCOCCOCCNc1nc(N2CCN(C(=O)CCCCCCCCCCNC(=O)[C@H]([C@@H](C)CC)n3cc(CCCCCN)nn3)CC2)nc(N2CCN(C(=O)CCCCCCCCCCNC(=O)[C@@H]([C@H](C)O)n3cc(C)nn3)CC2)n1	none
Cc1ccc(-c2nn(-c3ccccc3)cc2CO)cc1	CIT2-GFP yeast inconclusive, MEP2 TOR yeast 221[may fluoresce violet]
O=C(c1ccccc1)c1c[nH]c(C(=O)NNc2ccccc2)c1	none
O=C(Nc1ccc(Cn2nnc3ccccc32)cc1)c1ccco1	CIT2-GFP yeast inconclusive, RPL19A TOR yeast 14[may fluoresce violet], MEP2 TOR yeast 294[may fluoresce violet], AGP1 TOR yeast inconclusive
CC1(C)C(N(O)C(=O)Nc2ccc(Cl)cc2)N(c2ccc(Cl)cc2)C(=O)N1CC(=O)NN (stereo not drawn)	CIT2-GFP yeast inconclusive, MEP2 TOR yeast 269[may fluoresce violet]
Fc1ccc(CNc2ncccn2)cc1	CIT2-GFP yeast inconclusive, RPL19A TOR yeast 29.7[may fluoresce violet], MEP2 TOR yeast 189.9[may fluoresce violet], AGP1 TOR yeast inconclusive
COc1ccc([C@@H]2[C@@H]3C(=O)N(C(C)(C)C)C(=O)[C@@H]3[C@]3(CC(C)C)C(=O)N(c4cccc(Br)c4)C(=O)N23)cc1	none
N=C1S/C(=C\c2ccco2)C(=O)N1c1ccc2c(c1)OCO2	none
CCOC(=O)c1sc(Nc2nc3c(OC)cccc3s2)nc1C	MEP2 TOR yeast 247
C[C@H]1O[C@@H](n2cc(F)c(=O)[nH]c2=O)[C@H](O)[C@@H]1O	CIT2-GFP yeast inconclusive, RPL19A TOR yeast 41[may fluoresce violet], MEP2 TOR yeast inconclusive, LAP4 TOR yeast inconclusive, AGP1 TOR yeast inconclusive
CCOC(=O)c1ccc(NC(=O)c2ccc3c(c2)C(=O)N(Cc2cccnc2)C3=O)cc1	LAP4 TOR yeast 168
CCCS(=O)(=O)N1CCC(C(=O)c2cccc(C(F)(F)F)c2)CC1	MEP2 TOR yeast 186, LAP4 TOR yeast 156
COc1ccc(-c2nn(-c3ccccc3)cc2CO)cc1	none
COc1ccc(/C=C/C(=O)C2CC2)cc1COc1c(C)cccc1C	CIT2-GFP yeast inconclusive, RPL19A TOR yeast 42[may fluoresce violet], AGP1 TOR yeast inconclusive
O=C(Nc1ccc(C(=O)N2CCCC2)cc1)c1ccccc1Br	none
O=C(O)CNC(=O)c1ccc(OC(F)F)cc1	none
CC(C)NC(=O)c1onc(CSc2ccc(Cl)cc2)c1C(=O)NC(C)C	none
